The values that follow come from PubChem BioAssay (NCI).

Experiment [1] is described as follows: NCI Yeast Anticancer Drug Screen. Data for the rad50 strain (AID 155).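 Also: 0% = growth of vehicle-only cultures of the same strain.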 The conditions noted are these: S. cerevisiae rad50 strain growth inhibition, stronger effect = higher value. Summed up:
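Cells are treated with compound, grown, and their growth is then scored against vehicle-only cultures of the same repair-deficient yeast strain.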

Experiment [2] is described as follows: NCI Yeast Anticancer Drug Screen. Data for the mec2-1 strain (AID 157). The conditions noted are these: S. cerevisiae mec2-1 strain, stronger effect = higher value. Summed up: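 Yeast mec2-1 mutant treated with compound. Readout: growth inhibition vs vehicle controls.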
Experiment [3] in a line: NCI Yeast Anticancer Drug Screen. Data for the sgs1 mgt1 strain (AID 161).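 Also: 0% = growth of cultures given vehicle only.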 To be noted: S. cerevisiae sgs1 mgt1 strain, stronger effect = higher value. Summed up:
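Read-out: growth inhibition vs vehicle controls. Cells: mutant yeast strain deficient in DNA damage repair.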

Experiment [4] can be described thus: NCI Yeast Anticancer Drug Screen. Data for the cln2 rad14 strain (AID 165).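 Also: 0% = growth equal to vehicle treated cultures.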 To be noted: S. cerevisiae cln2 rad14 strain, stronger effect = higher value. Summed up: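 cln2 rad14 yeast strain; compound exposure; growth inhibition read vs vehicle controls.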
Experiment [5] is described as follows: NCI Yeast Anticancer Drug Screen. Data for the bub3 strain (AID 167). To be noted: S. cerevisiae bub3 mutant strain, stronger effect = higher value. Summed up:
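Part of a panel of yeast mutants defective in DNA damage repair or cell cycle regulation. Each strain is grown with compound, and inhibition is calculated relative to solvent-treated cultures.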

Experiment [6] in a line: NCI Yeast Anticancer Drug Screen. Data for the mlh1 rad18 strain (AID 175). The conditions noted are these: S. cerevisiae mlh1 rad18 strain growth inhibition, stronger effect = higher value. Summed up:
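Yeast w/ defined DNA-repair lesions; compound exposure; growth vs vehicle controls → % inhibition.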

Where [7] appears, read: at 5.0 µM (retest, dose inferred, filed as 0.5).
The mark [8] stands for this setting: at 50.0 µM (retest, dose inferred, filed as 5.0).

The structures appear in SMILES notation. Compounds without any hit were thinned out: in the full panel of roughly 79,000, 15% have a hit. A number with no mark means an inactive call. Active and inactive are the calls of the source. Rule as the data show it: active = growth inhibition above about 70%; inactive = the rest.

For `C/C(=N\N=C(/[Se])N1CCC(C)CC1)c1ccccn1`, the growth inhibition in experiment [1] (setting [7]) was 27%; in experiment [1] (setting [8]) it was 94% (active); in experiment [1] (at 50.0 µM) it was 94.5% (active); in experiment [2] (setting [7]), 24%; in experiment [2] (setting [8]) it was 91% (active); in experiment [2] (at 50.0 µM), 96% (active). Further, the growth inhibition in experiment [3] (setting [7]) was 9%; in experiment [3] (setting [8]) it was 71% (active); in experiment [3] (at 50.0 µM) it was 99.2% (active); in experiment [4] (setting [7]), 4%; in experiment [4] (setting [8]) it was -9%; in experiment [4] (at 50.0 µM), 47%. Besides, the growth inhibition in experiment [5] (setting [7]) was 6%; in experiment [5] (setting [8]), 20%; in experiment [5] (at 50.0 µM), 84.5% (active); in experiment [6] (setting [7]), 4%; in experiment [6] (setting [8]), 76% (active); in experiment [6] (at 50.0 µM), 98% (active).

With `COc1c(Br)cc(/C=C/[N+](=O)[O-])cc1Br`, the growth inhibition was 98% (active) in experiment [1] (setting [7]); 98% (active) in experiment [1] (setting [8]); 92.4% (active) in experiment [1] (at 50.0 µM); 99% (active) in experiment [2] (setting [7]); 99% (active) in experiment [2] (setting [8]); 91.6% (active) in experiment [2] (at 50.0 µM). Also, the growth inhibition in experiment [3] (setting [7]) was 98% (active); in experiment [3] (setting [8]), 99% (active); in experiment [3] (at 50.0 µM), 89.8% (active); in experiment [4] (setting [7]), 96% (active); in experiment [4] (setting [8]), 97% (active); in experiment [4] (at 50.0 µM), 90.5% (active). The growth inhibition was 99% (active) in experiment [5] (setting [7]); 97% (active) in experiment [5] (setting [8]); 88.2% (active) in experiment [5] (at 50.0 µM); 98% (active) in experiment [6] (setting [7]); 98% (active) in experiment [6] (setting [8]); 82.8% (active) in experiment [6] (at 50.0 µM).

`CCCCCCCC[As](C)(=O)O`: the growth inhibition in experiment [1] (setting [7]) was -151%; in experiment [1] (setting [8]) it was -121%; in experiment [1] (at 50.0 µM), 4.95%; in experiment [2] (setting [7]), -54%; in experiment [2] (setting [8]), -47%; in experiment [2] (at 50.0 µM) it was 2.85%. The growth inhibition is -67% in experiment [3] (setting [7]); -55% in experiment [3] (setting [8]); 4.5% in experiment [3] (at 50.0 µM); -72% in experiment [4] (setting [7]); -59% in experiment [4] (setting [8]); 11.4% in experiment [4] (at 50.0 µM). Further, the growth inhibition was -75% in experiment [5] (setting [7]); -71% in experiment [5] (setting [8]); -12.1% in experiment [5] (at 50.0 µM); -144% in experiment [6] (setting [7]); -88% in experiment [6] (setting [8]); 6.2% in experiment [6] (at 50.0 µM).

Regarding `CC[C@@]1(O)C(=O)OCc2c1cc1n(c2=O)Cc2cc3c(OC)cccc3nc2-1`, the growth inhibition in experiment [1] (setting [7]) is 96% (active); in experiment [1] (setting [8]), 92% (active); in experiment [1] (at 50.0 µM) it was 83.6% (active); in experiment [2] (setting [7]) it was 96% (active); in experiment [2] (setting [8]), 92% (active); in experiment [2] (at 50.0 µM), 89.4% (active). The growth inhibition in experiment [3] (setting [7]) is 71% (active); in experiment [3] (setting [8]), 88% (active); in experiment [3] (at 50.0 µM), 82.4% (active); in experiment [4] (setting [7]) it was 55%; in experiment [4] (setting [8]), 74% (active); in experiment [4] (at 50.0 µM), 64%. Further, the growth inhibition in experiment [5] (setting [7]) was 48%; in experiment [5] (setting [8]) it was 78% (active); in experiment [5] (at 50.0 µM), 70.8% (active); in experiment [6] (setting [7]), 86% (active); in experiment [6] (setting [8]) it was 83% (active); in experiment [6] (at 50.0 µM) it was 78.8% (active).

Turning to `CCC[CH2][Sn]([CH2]CCC)([N]=C=S)[N]=C=S`, the growth inhibition in experiment [1] (setting [7]) is 85% (active); in experiment [1] (setting [8]) it was 97% (active); in experiment [1] (at 50.0 µM) it was 97.9% (active); in experiment [2] (setting [7]), 92% (active); in experiment [2] (setting [8]), 98% (active); in experiment [2] (at 50.0 µM), 98% (active). Besides, the growth inhibition in experiment [3] (setting [7]) is 92% (active); in experiment [3] (setting [8]) it was 98% (active); in experiment [3] (at 50.0 µM) it was 98% (active); in experiment [4] (setting [7]), 87% (active); in experiment [4] (setting [8]) it was 97% (active); in experiment [4] (at 50.0 µM) it was 97.3% (active). Moreover, the growth inhibition is 94% (active) in experiment [5] (setting [7]); 97% (active) in experiment [5] (setting [8]); 98.4% (active) in experiment [5] (at 50.0 µM); 93% (active) in experiment [6] (setting [7]); 98% (active) in experiment [6] (setting [8]); 98.1% (active) in experiment [6] (at 50.0 µM).

In the case of `O=C(O)C(Br)C(Br)C(=O)O.[Ag]` (configuration not stated), the growth inhibition in experiment [1] (setting [7]) is 99% (active); in experiment [1] (setting [8]) it was 99% (active); in experiment [1] (at 50.0 µM), 98.8% (active); in experiment [2] (setting [7]), 100% (active); in experiment [2] (setting [8]), 100% (active); in experiment [2] (at 50.0 µM) it was 99.3% (active). In addition, the growth inhibition in experiment [3] (setting [7]) is 99% (active); in experiment [3] (setting [8]), 100% (active); in experiment [3] (at 50.0 µM) it was 98.7% (active); in experiment [4] (setting [7]), 97% (active); in experiment [4] (setting [8]) it was 99% (active); in experiment [4] (at 50.0 µM), 99.1% (active). Further, the growth inhibition in experiment [5] (setting [7]) was 99% (active); in experiment [5] (setting [8]) it was 99% (active); in experiment [5] (at 50.0 µM) it was 98.8% (active); in experiment [6] (setting [7]), 99% (active); in experiment [6] (setting [8]), 99% (active); in experiment [6] (at 50.0 µM), 99.2% (active).

Regarding `CC1=CC2CC(C)=C(CC[C@]3(C)CC[C@H]([C@@H](C)C(=O)O)OO3)C(C)(C)C2CC1` (some centres not stated), the growth inhibition is 41% in experiment [1] (setting [7]); 98% (active) in experiment [1] (setting [8]); 91.7% (active) in experiment [1] (at 50.0 µM); 59% in experiment [2] (setting [7]); 99% (active) in experiment [2] (setting [8]); 93.8% (active) in experiment [2] (at 50.0 µM). Besides, the growth inhibition in experiment [3] (setting [7]) is 69%; in experiment [3] (setting [8]), 99% (active); in experiment [3] (at 50.0 µM) it was 93% (active); in experiment [4] (setting [7]) it was 41%; in experiment [4] (setting [8]), 98% (active); in experiment [4] (at 50.0 µM), 91.2% (active). Besides, the growth inhibition in experiment [5] (setting [7]) was 52%; in experiment [5] (setting [8]), 98% (active); in experiment [5] (at 50.0 µM), 92.2% (active); in experiment [6] (setting [7]), 60%; in experiment [6] (setting [8]), 98% (active); in experiment [6] (at 50.0 µM) it was 91.4% (active).

As for `CCCC(C)(COC(N)=O)COC(=O)NC1CC1` (configuration not stated), the growth inhibition in experiment [1] (setting [7]) is -8%; in experiment [1] (setting [8]), 0%; in experiment [1] (at 50.0 µM), 21.9%; in experiment [2] (setting [7]) it was -12%; in experiment [2] (setting [8]), 0%; in experiment [2] (at 50.0 µM), 0.05%. Further, the growth inhibition is -8% in experiment [3] (setting [7]); 0% in experiment [3] (setting [8]); 36.3% in experiment [3] (at 50.0 µM); -2% in experiment [4] (setting [7]); -6% in experiment [4] (setting [8]); 37.1% in experiment [4] (at 50.0 µM). Also, the growth inhibition in experiment [5] (setting [7]) is 0%; in experiment [5] (setting [8]), -5%; in experiment [5] (at 50.0 µM), -4.4%; in experiment [6] (setting [7]), 14%; in experiment [6] (setting [8]), 7%; in experiment [6] (at 50.0 µM), -2%.

With `COc1cc(C2c3[nH]c4ccccc4c3[C@@H](Nc3ccc(C#N)cc3)[C@H]3COC(=O)N23)cc(OC)c1O` (some centres not stated), the growth inhibition in experiment [1] (setting [7]) was 19%; in experiment [1] (setting [8]), 95% (active); in experiment [1] (at 50.0 µM) it was 73.8% (active); in experiment [2] (setting [7]), 21%; in experiment [2] (setting [8]) it was 91% (active); in experiment [2] (at 50.0 µM), 77.3% (active). The growth inhibition in experiment [3] (setting [7]) was -15%; in experiment [3] (setting [8]), 61%; in experiment [3] (at 50.0 µM) it was 58.8%; in experiment [4] (setting [7]), -3%; in experiment [4] (setting [8]), 57%; in experiment [4] (at 50.0 µM), 71.4% (active). Besides, the growth inhibition in experiment [5] (setting [7]) was -23%; in experiment [5] (setting [8]) it was 70% (active); in experiment [5] (at 50.0 µM) it was 65.9%; in experiment [6] (setting [7]) it was 21%; in experiment [6] (setting [8]), 71% (active); in experiment [6] (at 50.0 µM), 50.8%.
